Laboratory results published in PubChem BioAssay AID652126 (The Scripps Research Institute Molecular Screening Center, 2013).
Among all 370,000 compounds or so, about 3,700 (1%) were called active. For the sample, actives were picked, then their nearest neighbours and some compounds at random. Unmarked numbers belong to inactive results.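 How the source made its calls: active means activation above the mean over all tested compounds plus 3 SD (cut at about 0.9% in these data); inactive means the rest.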

These compounds were tested on Nuclear hormone receptor DAF-12 (Strongyloides stercoralis) (assay: S. stercoralis DAF-12 nuclear receptor activators, primary screen, cell-based, luminescence, HEK293, GRIP1 co-expression, lit1-tk-luc (AID 652126;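 further: 0% = DMSO-only wells and 100% = 3 µM delta7-dafachronic acid wells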)). Details: HEK293 ssDAF-12/GRIP1 lit1-tk-luc reporter, at 6.8 µM, active compounds read high, % of 3 µM dafachronic acid response.

| SMILES | activation |
| --- | --- |
| O=C(CSc1nnc(COc2ccccc2)n1-c1ccc(Cl)cc1)Nc1ccc2c(c1)OCO2 | -0.91% |
| C=CCOC/C=C/C#CCN(CC=C)Cc1ccc(OC)cc1OC | -0.87% |
| CCOC(=O)[C@]12CCCCC/C=C\1N(Cc1ccc(OC)cc1)C(=O)[C@H]2CC(=O)N1CCOCC1 | -0.98% |
| CC(C)(C)NC(=O)C(c1cccnc1)N(C(=O)c1cnco1)c1ccc(C(C)(C)C)cc1 (stereo not drawn) | -2.05% |
| C/C(=N\NC(=O)c1cccnc1)c1ccc(-n2ccnc2)cc1 | -1.15% |
| COc1ccccc1-c1nnc(NC(=O)c2ccc3ncsc3c2)o1 | 0.27% |
| O=C(Nc1ccccc1)Nc1nc2ccccc2s1 | 2.17% (active) |
| Cc1ccc(NC(=O)N2CCC(O)(c3cccnc3)CC2)cc1 | -1.43% |
| Cc1cc(C(F)(F)F)c(C#N)c(SCC(=O)NC2CC2)n1 | -1.36% |
| Cc1ccccc1CN1CCCCC(NC(=O)Nc2ccccc2F)C1=O (stereo not drawn) | -1.37% |
| CC(C)(C)C1CCC(=NNC(=O)c2ccc(Br)o2)CC1 (stereo not drawn) | -0.04% |
| O=C(NCCC1=CCCCC1)C1CCN(S(=O)(=O)c2ccc(Cl)s2)CC1 | -0.79% |
| Cc1ccc(SCCC(=O)NC(C(C)C)C(C)C)cc1 | -1.68% |
| Cc1ccc(N/C=C/C(=O)c2ccccc2)cc1C | 3% (active) |
| CN(C)S(=O)(=O)c1cccc(C(=O)N/N=C\c2ccco2)c1 | -0.66% |
| CCN(CC)S(=O)(=O)c1ccc(NC(=O)c2cccnc2Cl)c(NC(=O)c2cccnc2Cl)c1 | -0.9% |
| Cc1ccc(C)c(-n2c(SCC(=O)O)nc3sc4c(c3c2=O)CCCC4)c1 | -1.01% |
| CCCn1nc(C(=O)NNC(=O)CSCC(=O)Nc2cc(C)on2)c2ccccc2c1=O | -0.87% |
| Cc1cc(C)nc(NC(=S)N2CCN(c3ccc(C(F)(F)F)cn3)CC2)c1 | -1.63% |
| COc1ccccc1NC(=O)c1cc(Cl)nnc1Cl | -0.66% |
| O=C(CSc1nc2ccccc2s1)NN=Cc1ccc(O)cc1O | -1.4% |
| COc1cccc(N(CC(=O)NCCSc2ccccn2)S(C)(=O)=O)c1 | -1.16% |
| O=S1(=O)CC(N2CCN(CCO)CC2)CN1Cc1cn(Cc2ccc(Cl)cc2)nn1 (stereo not drawn) | -0.54% |
| O=C(CSc1nc2ccccc2nc1N1CCCCC1)N1CCN(S(=O)(=O)c2cccc([N+](=O)[O-])c2)CC1 | -0.71% |

| SMILES | activation |
| --- | --- |
| N#C/C(=C/c1ccc(Cl)cc1)NC(=O)c1ccccc1 | -1.06% |
| Cc1nn(-c2ccc([N+](=O)[O-])cc2)c(N)c1-c1ccccc1 | 0.95% (active) |
| COC(=O)C1CN(CCc2ccccc2)CCS(=O)(=O)N1Cc1cccc(Cl)c1 (stereo not drawn) | -0.43% |
| CCOC(=O)c1ccccc1NC(=O)c1c(N)n(C)c(=O)[nH]c1=O | -0.82% |
| Cc1cc(NC(=O)c2ccco2)c(=O)n(Cc2c(F)cccc2Cl)c1 | -1.23% |
| CCCCNC(=O)C[C@H]1C(=O)N(Cc2ccc(OC)cc2)C2=CCCC[C@@]21C(=O)OCC | -0.84% |
| CCOC(=O)c1cccc(NC(=O)CN(C)S(=O)(=O)c2ccc(-c3cocn3)s2)c1 | 0.72% |
| Cc1ccc(C2=NN(C)c3nc4ccccc4n3C2)cc1 | 1.2% (active) |
| CCOC(=O)[C@]12CCCC3=C1N(CCC3)C(=O)[C@@H](CC(=O)N1CCSCC1)C2 | 0.21% |
| CC(C)CNC(=O)OCc1cn(Cc2ccc(F)cc2)nn1 | -0.96% |
| COc1ccc(N2CCN(CCNS(=O)(=O)c3ccc(C(C)(C)C)cc3)CC2)cc1 | -0.72% |
| CSc1nc2nc3c(c(=O)n2[nH]1)CCC3 | -1.17% |
| O=c1[nH]c(CCl)nc2cc(-c3ccc(Cl)cc3)sc12 | 1.53% (active) |
| COC(=O)C(NC(C)=O)(Nc1nc2c(s1)CCCC2)C(F)(F)F (stereo not drawn) | -0.86% |
| Cc1cccc(NC(=O)/C=C/c2ccc3c(c2)OCO3)n1 | 1.53% (active) |
| CCCC[C@H]1C2CC(OC(=O)NCc3ccccc3)C(C2)[C@H]2CCCCN21 (stereo partly drawn) | -1.06% |
| CC(C)CNc1cccc2c1S(=O)(=O)N(Cc1cn(Cc3ccc(Cl)cc3)nn1)Cc1ccccc1O2 | -1.25% |
| Cc1ccc(/C=C2\CCn3c2nc2cc(C(=O)O)ccc2c3=O)c(C)c1 | -1.16% |
| CC(CCN1CCC(C(O)(c2ccccc2)c2ccccc2)CC1)Oc1ccc(Cl)cc1 (stereo not drawn) | -0.71% |
| O=C(NCc1cccs1)C1CCCN(S(=O)(=O)c2ccc([N+](=O)[O-])cc2)C1 (stereo not drawn) | -1.79% |
| CC(c1ccc(N)cc1)c1cn(C)c2ccccc12 (stereo not drawn) | -1.36% |
| Cc1ccc(-n2c(SCC(=O)Nc3ccc(S(=O)(=O)Nc4nccs4)cc3)nnc2-c2cccnc2)cc1 | -1.03% |
| c1ccc2sc(NN=C3CCCC3)nc2c1 | 1.21% (active) |
| c1ccc(-c2c[nH]c(-c3ccccc3)c2)cc1 | 0.36% |
